Hits are enriched below; roughly 18% of the tested compounds scored in any of these assays.
CtBP-E1A blk: qHTS Assay for Inhibitors of the CtBP/E1A Interaction | CtBP / adenovirus E1A interaction (AlphaScreen) | activity change, % (test concentration not listed) | AlphaScreen GST-E1A/His-CtBP binding, 1536-well; stronger effect = lower value | AID 651724, 2012 | actives 0.49% (n = 340,000); in the data active means activity change below about -65%; inconclusive means mostly about -30% to -63%
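GST-E1A and His-tagged CtBP (125 nM each as 5X stock) were preincubated with pin-transferred compound for 2 h at 37 °C in the dark, then glutathione donor and nickel acceptor beads were added for 1 h before AlphaScreen reading.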
Six1-Eya2 inh: qHTS Assay for Inhibitors of the Six1/Eya2 Interaction; actives 0.56% (n = 360,000); AlphaScreen GST-Six1/His-Eya2 binding, biochemical; stronger effect = lower value; Homeobox protein SIX1 (Homo sapiens) + Protein phosphatase EYA2 (Homo sapiens), …; activity change, % (test concentration not listed); in the data active means activity change below about -65%; inconclusive means mostly about -30% to -63%
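Compounds are tested against tagged Six1 and Eya2 proteins bridged by glutathione donor and nickel acceptor beads; after a one-hour incubation at 37 °C without light, AlphaScreen emission is recorded.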
TDP1 cell noCPT: qHTS for Inhibitors of human tyrosyl-DNA phosphodiesterase 1 (TDP1): qHTS in cells in absence of CPT. DT40 Tdp1-/- hTDP1 cells, no CPT, ATP luminescence, 48 h. Potency, µM (titrated, usually from 46.2 µM), usual class: inhibitors. actives 15% (n = 420,000). AID 686978, 2013; further: nearly all actives have a fitted effect of over 55% in size
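Seeded 400 DT40-hTDP1 cells/well (vehicle DMSO, no 20 nM CPT); pinned compounds; ≥48 hr at 37 °C; CellTiter-Glo luminescence as viability measure.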
TDP1 cell CPT: qHTS for Inhibitors of human tyrosyl-DNA phosphodiesterase 1 (TDP1): qHTS in cells in presence of CPT; chicken DT40 Tdp1-/-;hTDP1 cells + 20 nM CPT, ATP luminescence, 48 h; Potency, µM (titrated, usually from 46.2 µM), usual class: inhibitors; actives 12% (n = 420,000); AID 686979, 2013; further: nearly all actives have a fitted effect of over 55% in size
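Cell growth measured by CellTiter-Glo luminescence after a minimum 48 h, 37 C compound exposure with 20 nM CPT in Tdp1-knockout DT40 cells stably expressing hTDP1, seeded 400/well; qHTS titration format.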
TDP1 inh: qHTS Assay for Inhibitors of Tyrosyl-DNA Phosphodiesterase (TDP1); Tyrosyl-DNA phosphodiesterase 1 (Homo sapiens), Q9NUW8; recombinant TDP1, AlphaScreen DNA substrate cleavage; Potency, µM (series often up to 130 µM), actives largely listed as inhibitors; actives 0.28% (n = 350,000); AID 485290, 2010; further: nearly all actives have a fitted effect of over 40% in size
Target sequence (Q9NUW8 whole entry, looked up): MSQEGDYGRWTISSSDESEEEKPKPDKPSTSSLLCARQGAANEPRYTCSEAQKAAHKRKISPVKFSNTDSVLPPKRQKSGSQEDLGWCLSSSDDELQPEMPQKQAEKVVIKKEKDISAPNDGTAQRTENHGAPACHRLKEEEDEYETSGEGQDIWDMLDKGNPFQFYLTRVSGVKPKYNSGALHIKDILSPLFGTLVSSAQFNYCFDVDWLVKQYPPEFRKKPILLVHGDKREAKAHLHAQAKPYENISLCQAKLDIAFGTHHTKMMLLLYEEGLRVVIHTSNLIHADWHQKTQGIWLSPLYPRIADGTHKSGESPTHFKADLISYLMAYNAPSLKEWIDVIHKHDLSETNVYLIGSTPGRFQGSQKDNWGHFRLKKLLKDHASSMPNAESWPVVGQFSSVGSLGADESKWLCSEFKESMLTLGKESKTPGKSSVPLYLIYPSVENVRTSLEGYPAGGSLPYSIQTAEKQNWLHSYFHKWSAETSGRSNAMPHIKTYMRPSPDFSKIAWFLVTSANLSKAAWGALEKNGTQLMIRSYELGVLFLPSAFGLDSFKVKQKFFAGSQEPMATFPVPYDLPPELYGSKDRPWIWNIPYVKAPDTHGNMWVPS
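Enzyme-compound mixtures sat 15 min at room temperature, followed by a 5 min reaction with 15 nM final substrate and 10 min with AlphaScreen beads. Recombinant human Tdp1 was used at 1 nM final.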
IL-1B inflam inh: qHTS for Inhibitors of Inflammasome Signaling: IL-1-beta AlphaLISA Primary Screen | THP-1 LPS/ATP IL-1B secretion, AlphaLISA, 16 h; stronger effect = lower value | activity change, % at 57.5 µM | actives 4.7% (n = 360,000) | AID 743279, 2014; in the data active means activity change below about -50%; inconclusive means mostly about -30% to -49%
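Secreted IL-1B measured by AlphaLISA bead assay after 16 h compound exposure of THP-1 cells; compounds (final up to 57.5 uM) added 1 h before LPS (250 ng/mL) and ATP (1.25 mM) stimulation; lower signal means less secretion.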
Hits are given with their value; n = inactive; u = inconclusive; x = no result shown; ! = repeats disagree. Unless noted, the call rests on the fitted dose curve; in most records, active means well fitted curve in the direction sought with a large enough effect; inconclusive means small, poorly fitted or top-dose-only effect, or another doubt; inactive means no such curve, though single readings can be large; an effect the other way counts as inactive or inconclusive.

SMILES	CtBP-E1A blk	Six1-Eya2 inh	TDP1 cell noCPT	TDP1 cell CPT	TDP1 inh	IL-1B inflam inh
CCOC(=O)c1ccc(NC(=O)C2CCN(S(=O)(=O)c3ccccc3)CC2)cc1	n	n	u	26µM	x	n
COc1ccccc1-c1ccc(C(=O)O)o1	n	n	n	n	u	n
COc1ccc(C2CC(=O)c3cc(-c4nc(-c5cccc(Cl)c5)cs4)c(=O)[nH]c3C2)cc1 (stereo not drawn)	x	x	n	n	n	x
COc1cc(-c2cc(C(=O)Nc3ccc(S(=O)(=O)NCc4ccco4)cc3)c3ccccc3n2)cc(OC)c1OC	n	n	2.91µM	4.61µM	n	n
Cc1ccccc1-n1c(=O)cc(N2CCCCCC2)[nH]c1=O	n	n	n	n	n	n
COc1cccc(-c2cc(C(=O)NCCCN3CCOCC3)no2)c1	n	n	n	n	n	n
O=C(COc1ccc(S(=O)(=O)NC2CCCCC2)cc1Cl)N1CCN(c2ccccc2)CC1	n	n	u	u	n	u
CC(C)CNC(=O)COC(=O)c1cc(S(=O)(=O)N(C)C)ccc1N1CCCC1	n	n	n	n	n	n
O=C(COc1ncnc2ccc(Br)cc12)NCc1ccco1	n	n	n	u	x	n
Cc1cccc(CSc2nc3c([nH]c4ccccc43)c(=O)n2C)c1	x	x	u	u	n	x
Cc1ccc(-n2ncc3c(NCCCN4CCOCC4)ncnc32)cc1C	x	x	23µM	u	n	x
COc1cccc(CNC(=O)Cn2nc(-c3ccc(Cl)cc3)ccc2=O)c1	n	n	u	u	n	n
O=C(CSc1nc2nn(-c3ccccc3)c(=O)c-2c2n1CCCCC2)NCCCc1ccccc1	n	n	n	n	n	-60
O=C(COC(=O)c1ccc(O)cc1)Nc1ccc2c(c1)OCCO2	n	n	3.3µM	10µM	n	n
O=C(CNC(=O)c1ccccc1)N/N=C/c1ccccc1Cl	n	n	n	n	n	n
Cc1ccc(C(=O)Nc2cccnc2)cc1S(=O)(=O)N1CCCC1	n	n	n	n	n	n
CCCCN(CCCC)Cc1cc(=O)oc2ccc3ccccc3c12	n	n	16µM	u	x	n
CC1=CC(C)(C)N(S(=O)(=O)c2ccc(C)cc2)c2cc(C)ccc21	n	n	5.17µM	5.8µM	n	n
CC(=O)NC(c1ccc(F)c(F)c1)c1nc(-c2cccc(F)c2)cs1 (stereo not drawn)	n	n	n	20.6µM	x	n
COc1cc2nc(C3CC3)n(NC(=O)c3ccc(Cl)cc3)c(=O)c2cc1OC	n	n	23µM	u	n	n
CC(=O)c1cn(CC(=O)NCc2ccc3c(c2)OCO3)c2ccccc12	n	n	13µM	13µM	n	n
COc1ccc(/C=C(/NC(=O)c2ccco2)C(=O)NCc2ccco2)cc1	n	n	n	n	x	n
Cc1cccc(C(=O)Oc2ccc3ccc(O)cc3c2)c1	x	n	u	u	x	n
COc1ccc(C(=O)C2CCCN(Cc3cc(C)c(O)c(C)c3)C2)c(OC)c1 (stereo not drawn)	n	n	21µM	u	x	u
CC(C)(C)c1ccc(Cn2c(=N)n(CC(O)c3ccco3)c3ccccc32)cc1 (stereo not drawn)	n	n	2.6µM	2.6µM	n	-67
SMILES	CtBP-E1A blk	Six1-Eya2 inh	TDP1 cell noCPT	TDP1 cell CPT	TDP1 inh	IL-1B inflam inh
CCCCC1C(=O)NN(c2ccccc2)C1=O (stereo not drawn)	n	n	n	n	x	n
O=C(O)/C=C/C(=O)c1ccc2c(c1)CCc1ccccc1-2	n	u	3.7µM	4.1µM	n	-104
COCCNc1nc(NC(C)C)nc2ccsc12	n	n	n	n	x	n
O=[N+]([O-])c1ccc(NS(=O)(=O)c2cccc3cccnc23)cc1	n	n	n	n	x	n
COc1ccc(Cl)cc1N=Cc1c(O)c2ccccc2oc1=O	n	n	u	16µM	n	n
COC(=O)c1ccc(C)c(NC(=O)c2nn(C)c(=O)c3ccccc23)c1	n	n	n	n	n	n
CCCCCCc1cc2cc(C(=O)OCC)c(=O)oc2cc1O	n	n	n	n	n	n
O=C1NC2(CCCCCC2)C(=O)N1Cc1ccccc1	n	n	n	n	x	n
Cn1nccc1C(=O)N/N=C/c1c(O)ccc2ccccc12	-83	-87	3.3µM	4.6µM	n	n
Cc1cccc(Nc2nnc(SCC(=O)NCC3CCCO3)s2)c1 (stereo not drawn)	n	u	n	n	n	n
CCNC(=S)Nc1ccc(-c2nc3ccccc3[nH]2)cc1	n	n	u	n	n	n
Cc1[nH]c(-c2ccccn2)nc(=S)c1Cl	u	u	u	10µM	x	x
CCOC(=O)CSCC(=O)N1N=C(c2cccs2)CC1c1ccc(F)cc1 (stereo not drawn)	n	n	u	15µM	n	n
CC1(C(=O)NCC2CC2)Cc2c(-c3ccc4c(c3)OCO4)ccnc2O1 (stereo not drawn)	n	n	5.17µM	4.61µM	x	n
Cc1cc(C)nc(SCc2ccc(C(=O)NNC(=O)Nc3cccc(Cl)c3)cc2)n1	n	n	13µM	21µM	n	-100
CCN(C(=O)COC(=O)Cn1c(C)csc1=O)c1c(N)n(Cc2ccccc2)c(=O)[nH]c1=O	n	n	n	n	x	n
CCN1CCN(c2nc(-c3ccc(F)cc3)cc(=O)[nH]2)CC1	n	n	n	n	x	n
Cc1ccc(C)c(CN2C(=O)CSc3ccc(C(=O)NCC(C)CN4CCC(C)CC4)cc32)c1 (stereo not drawn)	n	n	u	15µM	x	n
Cc1sc2ncnc(Sc3ccccc3C(=O)Nc3ccccc3Cl)c2c1C	x	n	18.4µM	23.1µM	n	n
Cc1cc(C)c(S(=O)(=O)N2CCCCC2CCNC(=O)C(=O)NCc2ccco2)c(C)c1 (stereo not drawn)	n	n	16µM	u	n	u

High-throughput results from PubChem BioAssay.
